Measured values published in PubChem BioAssay (EPA / NIEHS).
Records with an inconclusive call do not appear. Active and inactive are the calls of the source. Rule for the calls: active = hit-call score of the fitted dose curve at least 0.9, where 1 is the maximum; inconclusive = response in the unintended direction; inactive = score below 0.9.

Test system: turtle Androgen Receptor (AR), gene 101947425
Test: ATG_trAR_XSP1: Attagene TRANS-FACTORIAL Multi-Species (XSP1) HepG2 Assay for turtle Androgen Receptor (AR) (AID 2283786)
Method in brief: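 HepG2 cells transiently transfected with a turtle AR–GAL4 chimera and GAL4-UAS reporter, co-treated with 3 nM 6-alpha-fluorotestosterone for partial stimulation. Reporter mRNA is quantified at 24 h by RT-PCR and capillary electrophoresis, gain-of-signal versus DMSO.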

## O=S(=O)(O)C(F)(F)C(F)(F)C(F)(F)C(F)(F)C(F)(F)C(F)(F)C(F)(F)C(F)(F)F
  AC50: 130 µM (active)
